Screening data: PubChem, National Center for Advancing Translational Sciences (NCATS)
The entries come from a sample that favours hits as a whole.
ALOX12 inh = blocks human arachidonate 12S-lipoxygenase | purified 12hLO, xylenol orange hydroperoxide absorbance | AID 1671190 | 1.1% of 580,000 active | P18054 | Potency, µM (highest dose often 108 µM), inactives show at the highest dose activity change, negative = inhibition, usual class: inhibitors; also: potency is read from the fitted curve at half-maximal effect
Target sequence (P18054 whole entry, looked up): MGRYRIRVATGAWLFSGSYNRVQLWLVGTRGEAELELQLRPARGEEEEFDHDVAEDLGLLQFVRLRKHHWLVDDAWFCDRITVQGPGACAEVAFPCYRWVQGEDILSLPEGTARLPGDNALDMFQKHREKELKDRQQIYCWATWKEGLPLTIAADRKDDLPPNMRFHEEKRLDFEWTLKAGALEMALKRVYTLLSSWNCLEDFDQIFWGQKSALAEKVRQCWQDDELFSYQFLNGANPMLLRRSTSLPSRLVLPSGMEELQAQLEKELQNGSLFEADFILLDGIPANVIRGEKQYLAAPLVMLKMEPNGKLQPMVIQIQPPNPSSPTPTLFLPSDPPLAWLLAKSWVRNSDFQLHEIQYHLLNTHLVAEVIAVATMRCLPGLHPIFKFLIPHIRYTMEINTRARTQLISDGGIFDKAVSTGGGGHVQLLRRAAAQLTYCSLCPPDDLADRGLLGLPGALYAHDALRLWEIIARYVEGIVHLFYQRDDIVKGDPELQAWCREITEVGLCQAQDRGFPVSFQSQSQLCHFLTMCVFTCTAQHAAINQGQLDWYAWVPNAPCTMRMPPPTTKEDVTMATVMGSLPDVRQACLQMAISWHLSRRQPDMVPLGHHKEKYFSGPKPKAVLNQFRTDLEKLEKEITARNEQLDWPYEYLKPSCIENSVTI
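Purified human 12hLO (150 nM final) in 25 mM Hepes, 0.01% Triton X-100, pH 7.0 was preincubated 15 min at room temperature with compound. Then 40 uM arachidonic acid was added, 30 min. Hydroperoxide was read by Fe-XO absorbance ratio 573/405 nm.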
IL1B secr inh = blocks inflammasome-driven IL-1 beta release; 4.7% of 360,000 active; THP-1 LPS/ATP IL-1B secretion, AlphaLISA, 16 h; active compounds read low; activity change, % at 57.5 µM; in the data active = activity change below about -50%; inconclusive = mostly about -30% to -49%
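Secreted IL-1B measured by AlphaLISA bead assay after 16 h compound exposure of THP-1 cells; compounds (final up to 57.5 uM) added 1 h before LPS (250 ng/mL) and ATP (1.25 mM) stimulation; lower signal means less secretion.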
HT1080NT lethal = kills 2HG-producing HT-1080-NT fibrosarcoma cells; HT-1080-NT fibrosarcoma viability, CellTiter-Glo ATP luminescence, 48 h; Potency, µM (highest dose often 46.1 µM), for the others: at the top dose activity, negative = less viability, most hits filed as cytotoxic; 1.6% of 360,000 active;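 also: NT is the 2HG producing partner of a matched IDH1 knockdown line; potency is read from the fitted curve at half-maximal effect; 0% = DMSO-treated cells and -100% = media-only wells without cells; nearly all actives have a fitted effect of over 55% in size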
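Viability of the 2HG-overproducing fibrosarcoma line after 48 hours of compound exposure at 37 degrees C was determined by luminescence with CellTiter-Glo, and concentration-effect curves were then fitted and categorized.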
HT1080 IDH1KD tx = HT-1080 IDH1 knockdown cell toxicity (counter line); 2% of 360,000 active; Potency, µM (titrated, usually from 46.1 µM), for inactives: top-dose activity, negative = toxicity, most hits filed as cytotoxic; HT-1080 IDH1 knockdown viability, ATP luminescence, 48 h; AID 686971;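 also: potency is read from the fitted curve at half-maximal effect; 0% = DMSO wells and -100% = cell-free medium wells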
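Assay cells: HT-1080 with IDH1 knockdown, 750 per well, RPMI/5% FBS. Exposure: 48 h at 37 °C following 2 h pre-incubation. Read: CellTiter-Glo luminescence; fitted concentration-response, curve class assigned.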
DT40 TDP1 CPT = growth inhibition of DT40 Tdp1-/-;hTDP1 cells with camptothecin (screen for TDP1 inhibitors); chicken DT40 Tdp1-/-;hTDP1 cells + 20 nM CPT, ATP luminescence, 48 h; Potency, µM (highest dose often 46.2 µM), without a hit: at the top dose activity change, negative = growth inhibition, most hits filed as inhibitors; 12% of 420,000 active; also: potency is read from the fitted curve at half-maximal effect; nearly all actives have a fitted effect of over 55% in size
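Chicken DT40 Tdp1-/- cells complemented with human TDP1, 400 cells/well, exposed to compounds plus 20 nM camptothecin for at least 48 h at 37 C; viability read as ATP content by CellTiter-Glo luminescence.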
TDP1 cell noCPT = qHTS for Inhibitors of human tyrosyl-DNA phosphodiesterase 1 (TDP1): qHTS in cells in absence of CPT; DT40 Tdp1-/- hTDP1 cells, no CPT, ATP luminescence, 48 h; Potency, µM (doses to about 46.2 µM), inactives show at the top dose activity change, negative = growth inhibition, hits mostly inhibitors; 15% of 420,000 active; also: potency is read from the fitted curve at half-maximal effect; nearly all actives have a fitted effect of over 55% in size
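Growth kinetics read by CellTiter-Glo luminescence after ≥48 hr at 37 °C. Cells: DT40 Tdp1-/- stably carrying human TDP1, 400 per well, compound exposure in the absence of CPT (DMSO vehicle).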
Active calls of the source: *; ? = inconclusive; nt = no result shown; [ ] = remark or other dose. Unless noted, calls follow the shape of the dose curve; as a rule, active = well fitted curve in the direction sought with a large enough effect; inconclusive = small, poorly fitted or top-dose-only effect, or another doubt; inactive = no such curve, though single readings can be large; an effect the other way counts as inactive or inconclusive. Unless noted, % is scaled to controls: 0 for no effect and ±100 for the full control effect.

SMILES | ALOX12 inh | IL1B secr inh | HT1080NT lethal | HT1080 IDH1KD tx | DT40 TDP1 CPT | TDP1 cell noCPT
Cn1c(=O)n(C)c2cc(S(=O)(=O)NCCc3ccccc3)ccc21 | 7% | 18 | -2% | -12% | 23µM* | 23µM*
CN(C)C(=O)c1ccc(-c2nccc(Nc3ccc(F)cc3)n2)cc1 | ? | nt | nt | nt | -28% | -18%
Cc1ccc(NC(=O)N(C)C(c2ccc(Cl)cc2)c2nccn2C)cc1 (stereo unspecified) | -22% | nt | nt | nt | nt | nt
Cc1cccc(N2CCN(C(=O)c3ccc4ccccc4c3)CC2C)c1 (stereo unspecified) | -28% | ? | -6% | 1% | ? | ?
COc1cccc2c1C(=O)c1c(O)c3c(c(O)c1C2=O)C[C@@](O)(C(=O)CO)C[C@@H]3O[C@@H]1C[C@H](N)[C@H](O)[C@H](C)O1 | 0% | nt | nt | nt | nt | nt
COc1ccc(OC)c(C(C)NC(C)=O)c1 (stereo unspecified) | -29% | -4 | 1% | -6% | -6% | 1%
CC(O)(c1cccc(F)c1)c1nc(-c2cccc(C(F)(F)F)c2)cs1 (stereo unspecified) | ? | -19 | 21µM* | ? | 29µM* | ?
C#CCNC(=O)CC[C@H]1CNC(=O)[C@@H]2[C@@H](CCN2Cc2ccc(O)cc2)N1C | 8%[176 µM] | nt | nt | nt | nt | nt
CN(C)Cc1cc(OCc2ccccc2)cc(CN(C)C)c1O | ? | ? | -2% | -1% | 5% | 5%
CC1CCCCC1NC(=O)c1cccc(S(=O)(=O)N2CCN(Cc3ccccc3)CC2)c1 (stereo unspecified) | 1% | 3 | -2% | -12% | 16µM* | 21µM*
Cc1ccc(Cn2c(CN3CCN(c4cccc(Cl)c4)CC3)nc3c2c(=O)n(C)c(=O)n3C)cc1 | 1% | nt | nt | nt | 18µM* | ?
CCC(=O)[C@@]1(C)[C@H](C)C[C@H]2[C@@H]3CCC4=CC(=O)C=C[C@]4(C)[C@H]3[C@@H](O)C[C@@]21C | 7% | ? | ? | ? | 13µM* | 16µM*
Cc1ccc(Cc2nc3ccccc3nc2SCC(=O)N2CCN(c3ccc(F)cc3)CC2)cc1 | -12% | nt | nt | nt | ? | ?
Cc1ccc(S(=O)(=O)N2CCC(=O)N([C@H](COCc3ccc(Cl)cc3Cl)Cc3ccccc3)CC2)cc1 | ? | 7 | 12% | 8% | ? | 23µM*
COc1cccc(CNC(=O)Cn2c(=O)nc3n2C(=O)N(c2ccccc2)C3)c1 | 6% | nt | nt | nt | nt | nt
CCCN(CCC)C(=O)C1CCCN(S(=O)(=O)c2cc(Br)cc3c2N(C(=O)CC)CC3)C1 (stereo unspecified) | 1% | nt | nt | nt | ? | 21µM*
Cc1cccc2cc(C#N)c(SCC(=O)N3CC(=O)Nc4ccccc43)nc12 | -22% | 74 | ? | ? | 2.6µM* | 2.1µM*
O=C(CCC1CCCN(S(=O)(=O)c2ccccc2F)C1)NCCc1ccccc1 (stereo unspecified) | -11% | nt | nt | nt | nt | nt
Cc1cc(C(=O)N/N=C/c2ccc(Cl)c([N+](=O)[O-])c2)c(C)n1-c1ccc(F)cc1 | 10% | -53* | ? | 21µM* | 23µM* | 15µM*
CCOC(=O)c1c(C)[nH]c2ccc3c(c12)CN1CCc2cc(OC)ccc2[C@@H]1O3 | 54% | nt | nt | nt | 8.4µM* | 7.5µM*
COC(=O)[C@]1(C)CCC[C@]2(C)c3ccc(C(C)C)cc3C(=O)CC12 (stereo partly specified) | nt | nt | nt | nt | ? | 23µM*
O=C(c1ccc2c(c1)OCO2)c1cn(Cc2ccc(Cl)cc2)c2ccc(F)cc2c1=O | -63% | nt | nt | nt | ? | 21µM*
CC1(C)C2CCC1(C(=O)Nc1ccc(C(F)(F)F)cc1)c1nc(C#N)c(C#N)nc12 (stereo unspecified) | -9% | nt | nt | nt | nt | nt
Cc1ccc(Cl)cc1NC(=O)COC(=O)c1nn(-c2ccccc2)c(=O)c2ccccc12 | -23% | nt | nt | nt | nt | nt
COC(=O)c1ccc(C(=O)OC)c(NC(=O)C2CC(=O)N(C3CCCC3)C2)c1 (stereo unspecified) | ? | 21 | 4% | -2% | -1% | -15%
SMILES | ALOX12 inh | IL1B secr inh | HT1080NT lethal | HT1080 IDH1KD tx | DT40 TDP1 CPT | TDP1 cell noCPT
O=C(Nc1ccc(F)cc1F)N(Cc1cccc(O)c1)C1CCC(O)CC1 (stereo unspecified) | 3% | nt | nt | nt | nt | nt
O=C1NC[C@H]2CN(CCCc3ccccc3)CCN12 | 16%[176 µM] | nt | nt | nt | nt | nt
O=C(NCCN1C(=O)S/C(=C\c2ccc(F)cc2)C1=O)C1CCN(S(=O)(=O)c2cccs2)CC1 | -20% | 19 | 4% | 15% | 12µM* | 10µM*
CCCCCn1c(CN2CCN(c3cccc(Cl)c3)CC2)nc2c1c(=O)n(C)c(=O)n2C | -9% | -18 | 9% | 2% | 16µM* | 21µM*
CC1=C(C(=O)Nc2ccccc2F)C(c2ccsc2)C2=C(CC(c3ccccc3)CC2=O)N1 (stereo unspecified) | 20% | -18 | -17% | -19% | 26µM* | 26µM*
CC(=O)Nc1ccc(-c2ccnc3c2CC(C)(C(=O)Nc2cccc(OC(F)(F)F)c2)O3)cc1 (stereo unspecified) | ? | -17 | 26µM* | ? | ? | 16µM*
Cc1[nH]n(-c2ccccc2)c(=O)c1/C=N/N1C(=O)c2ccc3c4c(ccc(c24)C1=O)CC3 | 3% | -88* | ? | ? | ? | 18µM*
CC(Oc1ccc(Cl)cc1Cl)c1nc(-c2ccc(NC(=O)c3ccco3)cc2)no1 (stereo unspecified) | 0% | -11 | -10% | -21% | 23µM* | 16µM*
O=C(C[C@@H]1C/C=C\CCC(=O)OC[C@@H]2CCCN2C1=O)N[C@H](CO)Cc1ccccc1 | 5% | 15 | 3% | 2% | 20% | 2%
Cc1cccc(C(=O)N2CCCCC2c2n[nH]c(C)n2)c1 (stereo unspecified) | 39% | nt | nt | nt | nt | nt
C[C@H](NC(=O)[C@@H]1CCCN1C(=O)OC(C)(C)C)c1ccccc1 | -17% | 16 | 14% | 2% | 12% | 6%
COc1ccc(-c2nc(C(=O)NCC3CCCO3)cc3c2[nH]c2ccccc23)cc1 (stereo unspecified) | -2% | ? | -20% | -28% | 2.1µM* | 2.1µM*
COC(=O)[C@H]1[C@H]2C[C@@H]3c4[nH]c5cc(OC)ccc5c4CCN3C[C@H]2C[C@@H](OC(=O)COc2ccc(OC)cc2)[C@@H]1OC | nt | nt | nt | nt | -4% | -21%
COc1ccc(-c2cc(CNc3nc4cc(-c5ccccc5C)sc4c(=O)n3C)on2)cc1 | -1% | -24 | -1% | -3% | 16µM* | 21µM*
CS(=O)(=O)c1ccc(C(=O)OCC(=O)Nc2cc(C(F)(F)F)ccc2Cl)cc1[N+](=O)[O-] | nt | nt | nt | nt | 11µM* | ?
